We go through 17 molecules from PubChem BioAssay (NCATS).

Records with an inconclusive call do not appear. Entries that show only a call come without a potency. Activity calls are given as the source filed them. Calls follow the shape of the dose curve; as a rule, active = well fitted cell-killing curve with a large enough effect; inconclusive = small, poorly fitted or top-dose-only effect; inactive = flat fitted curve, though single readings scatter.
Potency is read from the fitted curve at half-maximal effect.

The nature of this experiment: Cell Viability - LYMP2-022 (AID 987). Also: nearly all actives have a fitted effect of over 55% in size. Particulars: LYMP2-022 lymphoblastoid cell viability; series mostly up to 92.2 µM. The text has this: NIH Chemical Genomics Center [NCGC]
NIH Molecular Libraries Screening Centers Network [MLSCN]
National Institutes of Environmental Health Sciences [NIEHS]
National Toxicology Program [NTP]
We have developed a 1536-well cell-based assay for quantitative high throughput screening (qHTS) against a number of cell lines to determine in vitro cytotoxicity of small molecules. This particular assay uses a human lymphoblastoid cell line (LYMP2-022) purchased from Coriell Institute for Medical Research.
NCGC Assay Protocol Summary:
The CellTiter-Glo luminescent cell viability assay (Promega) is a homogeneous method to measure the number of viable cells in culture. The end point readout of this assay is based on quantitation of intracellular ATP, an indicator of metabolic activity, using the luciferase reaction. Luciferase catalyzes the oxidation of beetle Luciferin to oxyluciferin and light in the presence of ATP. The luminescent signal is proportional to amount of ATP present.
Using the CellTiter-Glo luminescent cell viability assay, the amount of cellular ATP was measured in the lymphoblastoid cell line with complete culture medium following compound treatment for 24 hours. The assay was performed in opaque white Kalypsys 1536-well plates. In the screen, tetraoctylammonium bromide was used as positive control. Library compounds were measured for their ability to cause acute toxicity in the cell line, as reflected by a decrease in intracellular ATP levels, in a concentration-dependent manner. […] AC50 values were determined from concentration-response data modeled with the standard Hill equation.
qHTS protocol for CellTiter Glo lymphoblastoid cellular assay
[Step] [Parameter] [Value] [Description]
1. Reagent; 5 uL; 2500 lymphoblastoid cells/well
2. Time; 5 hr; 37 C incubation
4. Controls; 23 nL; Tetraoctylammonium bromide 6.4pM to 92 uM
5. Time; 24 hr; 37 C incubation
6. Reagent; 5 uL; CellTiter Glo reagent
7. Time; 30 min; Room Temperature
8. Detection; Luminescence; Viewlux plate reader
Keywords: cell viability, cytotoxicity, lymphoblastoid cell line, luminescence, NTPHTS, NTPHTS_NCGC, NIEHS, DSSTox, MLSMR, MLSCN, NIH Roadmap, qHTS, NCGC
For the molecule `CCCC(C)(COC(N)=O)COC(N)=O`, the Potency entry is “inactive”.

For `COP(=S)(OC)Oc1ccc(SC)c(C)c1`, the Potency entry was “inactive”.

As for `COc1cc(OC)c(OC)cc1C=O`, the Potency entry was “inactive”.

`C[C@]1(O)CC[C@H]2[C@@H]3CCC4=CC(=O)CC[C@]4(C)[C@@]3(F)[C@@H](O)C[C@@]21C`: the Potency result was “inactive”.

`CCOC(=O)CC(SP(=S)(OC)OC)C(=O)OCC` (configuration not stated): the Potency result is “inactive”.

Regarding `NCCc1ccc(O)cc1`, the Potency entry was “inactive”.

Turning to `Nc1ccccc1C(=O)O`, the Potency entry is “inactive”.

Consider `Nc1ccccc1`, for which the Potency entry is “inactive”.

With `C[C@]12CCC(=O)C=C1CC[C@@H]1[C@@H]2CC[C@]2(C)C(=O)CC[C@@H]12`, the Potency result is “inactive”.

Take `CCC(C)(C)c1ccc(O)cc1`: the Potency result is “inactive”.

With `C[C@]12CCC(=O)C=C1CC[C@@H]1[C@@H]2CC[C@@]2(C)[C@H]1CC[C@]2(C)O`, the Potency result was “inactive”.

Take `Clc1ccc(C(c2ccc(Cl)cc2)C(Cl)(Cl)Cl)cc1`: the Potency entry is “inactive”.

As for `O=P1(N(CCCl)CCCl)NCCCO1` (configuration not stated), the Potency result was “inactive”.

For the molecule `CC(C)c1cccc(C(C)C)c1O`, the Potency result was “inactive”.

`Oc1ccc(Cl)cc1`: the Potency entry was “inactive”.

Consider `O=C(O)CCCc1ccc(N(CCCl)CCCl)cc1`, for which the Potency is 39.8 µM (active).

Consider `CC(C)NC(C)C`, for which the Potency entry is “inactive”.
